Bioassay records as filed in PubChem.
ELG1 repair inh – blocks ELG1-dependent DNA repair in HEK293T cells. HEK293T ELG1-luciferase reporter, luminescence, 16 h; DNA damage induced by 5-fluorouridine. Potency, µM (top dose mostly 46.1 µM), for inactives: at the top dose activity change, negative = inhibition, most hits filed as inhibitors. 2.3% of 330,000 active; note: nearly all actives have a fitted effect of over 55% in size
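Quantitative HTS, concentration-response format. 2,000 cells/well co-treated with 5-fluorouridine and compound, 16 hr in 5% CO2 at 37 °C; ONE-Glo luminescence read after 30 min.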
RORg inh – inhibitors of mouse ROR gamma transcriptional activity | P51450 | Drosophila S2 Gal4-RORgamma UAS-luciferase reporter, 20 h | Potency, µM (top dose mostly 53.6 µM), for the others: at the top dose activity change, negative = inhibition, usual class: inhibitors | 5.4% of 310,000 active; note: nearly all actives have a fitted effect of over 60% in size
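Using a luciferase readout, inhibitors were identified by reduced reporter activity in Drosophila cells coexpressing a copper-inducible Gal4–ROR gamma fusion and UAS-driven Photinus luciferase, incubated 20 hr after 700 uM copper sulfate.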
Gal4-VP16 FLuc – inhibits Gal4-VP16 luciferase reporter, ROR gamma counter-screen; 3.5% of 310,000 active; Drosophila S2 Gal4-VP16 UAS-luciferase, luminescence, 20 h; Potency, µM (top dose mostly 53.6 µM), inactives show at the highest dose activity, negative = inhibition, hits mostly inhibitors;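 note: Gal4-VP16 expression switched on by copper sulfate through the metallothionein promoter; nearly all actives have a fitted effect of over 50% in size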
12-LOX inh – blocks human arachidonate 12S-lipoxygenase. P18054. purified 12hLO, xylenol orange hydroperoxide absorbance. Potency, µM (doses to about 108 µM), inactives show at the top dose activity change, negative = inhibition, most hits filed as inhibitors. 1.1% of 580,000 active
Target sequence (P18054 whole entry, looked up): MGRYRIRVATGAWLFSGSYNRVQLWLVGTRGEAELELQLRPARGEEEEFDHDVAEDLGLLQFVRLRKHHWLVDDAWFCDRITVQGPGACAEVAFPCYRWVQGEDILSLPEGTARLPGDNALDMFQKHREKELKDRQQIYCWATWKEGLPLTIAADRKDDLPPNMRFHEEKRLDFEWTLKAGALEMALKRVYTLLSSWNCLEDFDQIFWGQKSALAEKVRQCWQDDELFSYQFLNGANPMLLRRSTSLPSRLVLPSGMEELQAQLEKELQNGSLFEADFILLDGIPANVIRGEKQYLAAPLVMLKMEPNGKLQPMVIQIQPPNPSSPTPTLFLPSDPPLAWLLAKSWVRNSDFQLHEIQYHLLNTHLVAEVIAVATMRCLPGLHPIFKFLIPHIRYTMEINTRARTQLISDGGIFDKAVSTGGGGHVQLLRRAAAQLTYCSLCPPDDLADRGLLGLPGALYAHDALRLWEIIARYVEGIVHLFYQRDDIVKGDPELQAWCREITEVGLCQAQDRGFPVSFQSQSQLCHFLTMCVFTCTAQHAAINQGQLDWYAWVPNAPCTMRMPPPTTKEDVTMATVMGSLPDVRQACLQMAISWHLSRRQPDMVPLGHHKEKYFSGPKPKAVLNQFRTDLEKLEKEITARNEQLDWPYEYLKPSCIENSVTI
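Hydroperoxide product was detected by ferrous iron/xylenol orange as the 573 to 405 nm absorbance ratio. Arachidonic acid at 40 uM (final) was turned over for 30 min at room temperature by 150 nM human 12hLO, pH 7.0 Hepes buffer, after 15 min compound preincubation.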
DT40 TDP1 CPT – growth inhibition of DT40 Tdp1-/-;hTDP1 cells with camptothecin (screen for TDP1 inhibitors) | chicken DT40 Tdp1-/-;hTDP1 cells + 20 nM CPT, ATP luminescence, 48 h | Potency, µM (titrated, usually from 46.2 µM), without a hit: at the highest dose activity change, negative = growth inhibition, usual class: inhibitors | 12% of 420,000 active | AID 686979; note: nearly all actives have a fitted effect of over 55% in size
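Cell growth measured by CellTiter-Glo luminescence after a minimum 48 h, 37 C compound exposure with 20 nM CPT in Tdp1-knockout DT40 cells stably expressing hTDP1, seeded 400/well; qHTS titration format.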
TDP1 cell noCPT – qHTS for Inhibitors of human tyrosyl-DNA phosphodiesterase 1 (TDP1): qHTS in cells in absence of CPT. DT40 Tdp1-/- hTDP1 cells, no CPT, ATP luminescence, 48 h. Potency, µM (series often up to 46.2 µM), inactives show at the highest dose activity change, negative = growth inhibition, most hits filed as inhibitors. 15% of 420,000 active; note: nearly all actives have a fitted effect of over 55% in size
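Growth kinetics read by CellTiter-Glo luminescence after ≥48 hr at 37 °C. Cells: DT40 Tdp1-/- stably carrying human TDP1, 400 per well, compound exposure in the absence of CPT (DMSO vehicle).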
* = called active by the depositor; ? = inconclusive; nt = not tested or not shown; ! = repeats disagree; [ ] = another dose, or the depositor's remark. Most compounds without a hit are left out; they make up all but 15% or so of the library. Calls come from the whole dose curve; as a rule, active = well fitted curve in the direction sought with a large enough effect; inconclusive = small, poorly fitted or top-dose-only effect, or another doubt; inactive = no such curve, though single readings can be large; an effect the other way counts as inactive or inconclusive. % is set by controls: 0 for no effect and ±100 for the full control effect; potency is the fitted concentration of half-maximal effect.

SMILES | ELG1 repair inh | RORg inh | Gal4-VP16 FLuc | 12-LOX inh | DT40 TDP1 CPT | TDP1 cell noCPT
CSc1nc(N)nc2c1ncn2CC(=O)NCC(c1ccccc1)c1ccccc1 | ? | nt | nt | 75% | 15µM* | 21µM*
O=c1c(S(=O)(=O)c2ccc(Cl)cc2)cn(Cc2cccc(F)c2)c2ccc(F)cc12 | -15% | 11% | -1% | -11% | ? | ?
CCCOc1ccc(-c2nc(SCC(=O)c3ccc(Cl)cc3)n[nH]2)cc1 | nt | nt | nt | ? | -24% | -22%
Cc1nn(CCC(=O)NNC(=S)NCC(C)C)c(C)c1Br | -7% | 0.71µM* | 1.4µM* | 5% | 7.3µM* | 6.5µM*
CCCCNc1nc2c(c(=O)n(C)c(=O)n2C)n1CC(O)COc1ccccc1C (configuration not stated) | nt | nt | nt | 19% | 21µM* | 18µM*
Cc1cccc(C(=O)NC(NC(C)(C)C)C(Cl)(Cl)Cl)c1 (configuration not stated) | nt | nt | nt | -8% | nt | nt
CCCCCCN1C=C/C(=C\C=C(C#N)C#N)c2ccccc21 | ? | -10% | -15% | -4% | ? | 23µM*
Cc1cc(C)cc(NC(=O)N2CCCC(c3noc(COc4ccccc4F)n3)C2)c1 (configuration not stated) | nt | nt | nt | 8% | nt | nt
CC(C)(C)CC(C)(C)NCC(O)COc1ccc2c(c1)CCC2 (configuration not stated) | nt | nt | nt | -11% | ? | 23µM*
Cc1c(OC(=O)c2ccccc2Cl)cccc1OC(=O)c1ccccc1Cl | nt | nt | nt | -11% | nt | nt
CN[C@@H](C)C(=O)N1CC[C@H](NC(=O)c2ccncc2)C[C@H]1C(=O)N[C@@H](Cc1ccc(OC)cc1)C(N)=O | nt | nt | nt | 72% | nt | nt
CC(C(=O)NC(C)(C)C)N1CCC(C(=O)NCc2ccco2)CC1 (configuration not stated) | nt | nt | nt | 37% | nt | nt
c1ccc(-c2cn(-c3ccccc3)c3ncnc(N4CCCCC4)c23)cc1 | ? | -13% | -1% | 3% | 9.2µM* | 18µM*
COc1cc(S(=O)(=O)Nc2cccc(C)c2)ccc1NC(=O)c1ccncc1 | ? | 15% | -19% | 21% | ? | 13µM*
CCc1ccccc1NC(=O)CSc1nc2n[nH]c(C)c2c(=N)n1-c1cccc(OC)c1 | ? | ? | -2% | -8% | 16µM* | 23µM*
Cc1cc(C)c2oc(C(=O)Nc3ccc(S(=O)(=O)N4CCCC(C)C4)cc3)cc(=O)c2c1 (configuration not stated) | ? | 26% | -5% | 2% | 15µM* | ?
CC1=C(C(=O)N(C)C)CC(CC(=O)NCC2CCCCC2)C(=O)N1Cc1ccc(C(C)(C)C)cc1 (configuration not stated) | nt | nt | nt | -32% | ? | 16µM*
Cc1cc(C)cc(OCC(=O)Nc2ccc(-c3nc4ncccc4o3)cc2C)c1 | nt | nt | nt | 2% | -4% | ?
CN(C)C(=O)N1CCCn2nc(CNC(=O)C(=O)c3ccco3)cc2C1 | nt | nt | nt | 4% | nt | nt
O=S(=O)(c1ccccc1)c1nc(-c2cccc(Cl)c2)oc1NCc1ccccc1 | nt | nt | nt | -23% | ? | 26µM*
CC1(C(=O)O)CCCN1C(=O)c1ccc(Cl)cc1Cl (configuration not stated) | nt | nt | nt | -9% | ? | 4%
CC(=O)N1c2ccc(S(=O)(=O)NCCC(=O)NCCc3ccc(C)cc3)cc2CC1C (configuration not stated) | ? | ? | -28% | 5% | 21µM* | ?
O=C(/C=C/c1ccccc1Cl)c1cccnc1 | ? | ? | ? | -12% | 7.3µM* | 16µM*
Cc1ccc(/C=N/NC(=O)CSc2nnc(-c3ccccc3)n2-c2ccc(Cl)cc2)o1 | ? | ? | -18% | -26% | ? | ?
COc1ccc(N2CC(C(=O)N(C)CCc3noc(C)n3)CC2=O)cc1Cl (configuration not stated) | nt | nt | nt | 34% | nt | nt
SMILES | ELG1 repair inh | RORg inh | Gal4-VP16 FLuc | 12-LOX inh | DT40 TDP1 CPT | TDP1 cell noCPT
O=C1C=C(N2CCOCC2)c2cccc3cccc1c23 | nt | nt | nt | ? | -27% | 15µM*
Brc1ccc(-c2noc(C34CC5CC(CC(C5)C3)C4)n2)cc1 | nt | nt | nt | 44% | nt | nt
COc1cc(CC(=O)Nc2ccccc2-c2ccccc2)cc(OC)c1OC | nt | nt | nt | -2% | nt | nt
COc1ccc(OCCN(C)C(=O)c2nn(C)c(=O)c3ccccc23)cc1 | nt | nt | nt | -11% | nt | nt
O=C(NCc1ccc(F)cc1)c1nc(-c2ccc(Cl)cc2)c2ccccn12 | nt | nt | nt | 18% | nt | nt
C=CCN=C1NN=C(c2cc(C)n(CC=C)c2C)CS1 | ? | 11µM* | ? | ? | ? | ?
O=[N+]([O-])c1ccccc1/C=C/c1ccc2ccccc2n1 | ? | 26% | 2% | -2% | -40% | ?
COc1ccc(-n2c(=O)c3c4c(sc3n(Cc3cccc(F)c3)c2=O)CN(C(C)=O)CC4)c(OC)c1 | -2% | 1% | -10% | nt | nt | nt
O=C1C(CN2CCCC2)CCCC1CN1CCCC1 (configuration not stated) | nt | nt | nt | -3% | 0.52µM* | 0.52µM*
Cc1ccncc1-c1c(C)nn2c1N(Cc1cccc(OC(F)(F)F)c1)CCC2 | nt | nt | nt | -24%[176 µM] | nt | nt
Cn1cccc1C(=O)NC1CCCN(c2cc(-c3ccc(Cl)cc3)[nH]n2)C1 (configuration not stated) | nt | nt | nt | 26% | nt | nt
Fc1ccc(CSc2ncc(-c3ccccc3)nn2)cc1 | nt | nt | nt | -31% | nt | nt
Cc1nc(N2CCN(S(=O)(=O)c3ccccc3C#N)CC2)c2c(-c3ccccc3)csc2n1 | 12µM* | nt | nt | 27% | ? | 13µM*
COc1cccc(CNC(=O)c2cccc(S(=O)(=O)N3CCN(C)CC3)c2)c1 | -6% | -1% | -9% | 40µM* | -11% | -1%
COc1ccccc1C(C)NC(=O)Cc1csc2nc(-c3ccc(F)cc3)cn12 (configuration not stated) | nt | nt | nt | -3% | nt | nt
CC(=O)N1CCN(c2nc3c(s2)CC(C(=O)Nc2cc(F)cc(F)c2)CC3)CC1 (configuration not stated) | nt | nt | nt | 7% | nt | nt
COc1ccc(N2CCN(c3oc(Cc4ccccc4)nc3C#N)CC2)cc1 | ? | ? | -8% | -35% | ? | 13µM*
O=C(Cn1ncc(=O)c2ccccc21)N1CCCC1c1ccc2c(c1)OCCCO2 (configuration not stated) | nt | nt | nt | -3% | nt | nt
